Assay [1] has as its target Nuclear receptor coactivator 3 (Homo sapiens) (UniProt Q9Y6Q9). Kind of assay: NCOA3 GAL4-fusion reporter inhibition – cell-based, luminescence, quadruplicate, confirmation (AID 588792).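 Also: 0% = DMSO treated cells and 100% = gossypol at 36 µM.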 Particulars: HEK293 GAL4-SRC3 luciferase reporter, at 3.6 µM, active compounds read high.
The test system of assay [2] is transactivating tegument protein VP16 (Human herpesvirus 1), Gal4-VP16 luciferase reporter. The assay is described as follows: repression of VP16-driven luciferase reporter – cell-based, luminescence, high throughput, counter-screen for SRC3 inhibitor project (AID 588794; in the data active = inhibition above about 30%). Particulars: mammalian cells, at 3.6 µM, active compounds read high. A general note: A reporter such as luciferase makes a cellular process visible.

Values without a mark were called inactive. The source made the active and inactive calls.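 The calls were made as follows, unless noted: active = mean inhibition over 43.08%, the solvent-only control mean plus 3 SD; inactive = the rest.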

The inhibition is the relative decrease from the control value, in per cent.

Nuclear receptor coactivator 3 (Homo sapiens), sequence (Q9Y6Q9 whole entry, looked up, the tested form may be a part): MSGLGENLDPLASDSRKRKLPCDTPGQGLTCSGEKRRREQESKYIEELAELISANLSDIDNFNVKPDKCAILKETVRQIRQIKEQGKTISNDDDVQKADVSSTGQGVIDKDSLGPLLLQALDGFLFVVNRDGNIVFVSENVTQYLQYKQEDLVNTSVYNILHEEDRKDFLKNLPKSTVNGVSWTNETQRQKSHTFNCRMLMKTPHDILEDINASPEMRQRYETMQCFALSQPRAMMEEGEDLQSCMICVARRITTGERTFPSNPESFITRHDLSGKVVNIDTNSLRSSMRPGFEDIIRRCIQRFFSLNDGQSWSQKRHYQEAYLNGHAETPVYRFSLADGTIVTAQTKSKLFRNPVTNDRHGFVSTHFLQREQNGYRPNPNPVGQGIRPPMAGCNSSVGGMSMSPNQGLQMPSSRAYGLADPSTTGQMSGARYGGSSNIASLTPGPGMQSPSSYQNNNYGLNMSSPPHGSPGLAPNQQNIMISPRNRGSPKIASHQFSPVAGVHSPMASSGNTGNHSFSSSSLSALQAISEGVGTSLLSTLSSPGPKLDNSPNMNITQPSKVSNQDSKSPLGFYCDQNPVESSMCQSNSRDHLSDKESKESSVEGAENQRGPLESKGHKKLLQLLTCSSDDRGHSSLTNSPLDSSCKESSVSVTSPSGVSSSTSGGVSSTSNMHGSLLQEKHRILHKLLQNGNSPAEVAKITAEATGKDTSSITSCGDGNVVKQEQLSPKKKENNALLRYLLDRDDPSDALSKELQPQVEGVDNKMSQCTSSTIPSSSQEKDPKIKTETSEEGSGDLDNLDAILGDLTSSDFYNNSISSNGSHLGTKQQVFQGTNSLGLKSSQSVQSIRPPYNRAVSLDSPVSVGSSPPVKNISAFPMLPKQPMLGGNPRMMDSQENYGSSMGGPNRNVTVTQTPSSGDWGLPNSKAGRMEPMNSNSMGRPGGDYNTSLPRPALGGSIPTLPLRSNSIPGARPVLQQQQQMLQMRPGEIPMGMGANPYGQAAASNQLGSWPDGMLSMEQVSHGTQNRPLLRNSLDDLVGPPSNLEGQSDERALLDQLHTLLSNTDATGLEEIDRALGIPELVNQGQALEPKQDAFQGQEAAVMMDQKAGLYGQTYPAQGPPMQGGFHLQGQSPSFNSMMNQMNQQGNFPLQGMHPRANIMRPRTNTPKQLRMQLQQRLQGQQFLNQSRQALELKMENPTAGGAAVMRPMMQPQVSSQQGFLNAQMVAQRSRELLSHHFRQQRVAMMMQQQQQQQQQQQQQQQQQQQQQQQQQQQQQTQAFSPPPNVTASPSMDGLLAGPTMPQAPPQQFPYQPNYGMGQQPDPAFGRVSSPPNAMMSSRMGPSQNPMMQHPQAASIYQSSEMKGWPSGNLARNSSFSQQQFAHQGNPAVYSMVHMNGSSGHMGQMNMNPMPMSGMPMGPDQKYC

For the molecule `Cc1cccc(OCC(O)Cn2c(=N)n(CCN3CCCCC3)c3ccccc32)c1` (centres undefined), the inhibition in assay [1] was 2.86%; in assay [2], 20.6%.
On the same counts, the results for `Cc1cc(C)c2nc(C(F)(F)F)c(C#N)c(N)c2c1` are 45.1% (active) and 31.6% (active).
On the same counts, the results for `C/C(=N\NC(=O)c1c(C)nc2ccccn12)c1ccc(O)cc1O` are 52.7% (active) and 55.2% (active).
For `CC(C)C(=O)N1CCN(c2ccc(NC(=O)COc3ccccc3[N+](=O)[O-])cc2)CC1`, in that order: 12.7% and 28.6%.
Take `O=C(C1=C(O)C(=O)N(CCN2CCOCC2)C1c1cccc([N+](=O)[O-])c1)c1cccs1` (centres undefined): the inhibition in assay [1] was -8.15%; in assay [2], -1.72%.
As to `Cc1ccc(/C=C/C(O)=C2/C(=O)N(C)C3(C)CC2c2ccccc2O3)cc1` (centres undefined), the inhibition in assay [1] is 20.3%; in assay [2], 30.3% (active).
For `CC(=O)c1c(C)[nH]c(C(=O)OCC(=O)Nc2c(C)cccc2C)c1C`, in that order: 16.8% and 13.5%.
For `COc1cccc(-c2c(C(=O)N/N=C/c3ccncc3)nnn2-c2nonc2N)c1`, in that order: 3.64% and 12.9%.
On the same counts, the results for `CCCn1nc(C(=O)NCC2COc3ccccc3O2)c2ccccc2c1=O` (centres undefined) are 9.61% and 3.2%.
As to `CC(C)Nc1nc(Cl)nc(NNC(=O)C(C)Oc2ccccc2)n1` (centres undefined), the inhibition in assay [1] was -3.52%; in assay [2], 4.03%.
On to `Cc1ccc2c(c1)/C(=C/c1ccc(F)cc1)C(=O)N2`, for which the inhibition in assay [1] is 7.93%; in assay [2], -3.06%.
Regarding `COc1cc2c(ccc3cc(OC)c(OC)c(O)c32)cc1O`, the inhibition in assay [1] was 56.5% (active); in assay [2], -4.29%.
Consider `C/C(=N\NC(=S)Nc1cc(S(=O)(=O)N2CCOCC2)ccc1Cl)c1ccccc1F`, for which the inhibition was 31.8% in assay [1] and 28.8% in assay [2].
In the case of `O=C1CC(=O)OC(c2ccc([N+](=O)[O-])cc2)O1`, the results for the inhibition in assay [1] and in assay [2] were 26.8% and 40.5% (active), respectively.
For `CN(Cc1cccc(F)c1)C(=O)C1CC(=O)N(Cc2ccco2)C1` (centres undefined), in that order: -0.39% and -6.54%.
On the same counts, the results for `O=C(CNc1cccc([N+](=O)[O-])c1)N/N=C/c1ccc([N+](=O)[O-])o1` are 32.3% and 14.3%.
On the same counts, the results for `CC(=O)c1ccc(Sc2nnnn2-c2ccccc2)c([N+](=O)[O-])c1` are 11.4% and -10.4%.
On to `c1ccc(Oc2cccc(Oc3ccccc3)n2)cc1`, for which the inhibition is 5.37% in assay [1] and 1.72% in assay [2].
In the case of `CCCc1[nH]nc2c1C(c1ccc(Br)s1)C(C#N)=C(N)O2` (centres undefined), the inhibition in assay [1] was 8.21%; in assay [2] it was 25.7%.
In the case of `CNC(=O)c1ccc(-c2sc3nc(N4CCOCC4)c4c(c3c2N)CC(C)(C)OC4)o1`, the inhibition in assay [1] is 3.63%; in assay [2] it was -22.1%.
For `OCC(O)C(O)C(O)C(O)C1NCCS1` (centres undefined), in that order: -6.42% and -4.51%.
On to `COc1ccc(NC(=O)c2sc(=O)n(Cc3ccccc3C#N)c2C)cc1OC`, for which the inhibition is 7.52% in assay [1] and 31.8% (active) in assay [2].
For `CCc1ccc(NC(=O)c2cnc(N3CCN(c4ccccn4)CC3)c3ccccc23)cc1`, the inhibition is 18.1% in assay [1] and 42% (active) in assay [2].
`COc1ccc(-c2ncncc2-c2ccc(Cl)cc2)c(O)c1`: the inhibition is 25.1% in assay [1] and 22.8% in assay [2].
For `Cc1cccc(C)c1OCC(=O)N(Cc1cccs1)C1CCS(=O)(=O)C1` (centres undefined), the values for the inhibition in assay [1] and in assay [2] were 8.07% and 1.1%, respectively.
On the same counts, the results for `CC1=C/C(=N\OS(=O)(=O)c2ccccc2)C(C)=CC1=O` are 19.7% and 9.07%.
For `COC(=O)c1ccccc1NC1=C/C(=N\S(=O)(=O)c2cccs2)c2ccccc2C1=O`, in that order: 2.2% and 6.65%.
On the same counts, the results for `Cc1nc(Nc2ccc3c(c2)OCCO3)c2nnn(Cc3ccccc3Cl)c2n1` are 22.1% and -3.54%.
In the case of `CCCCc1nc2ccccc2c(N)c1CCC` (tested in a mixture with another compound), the values for the inhibition in assay [1] and in assay [2] were 8.62% and 9.99%, respectively.
As for `C#CC(=O)N(c1cc(OC)ccc1OC)C(C(=O)NC1CCCC1)c1cccs1` (centres undefined), the inhibition was 49.7% (active) in assay [1] and 7.33% in assay [2].
On to `COc1ccc(C(C)=O)cc1CSc1nnc(Nc2ccccc2)s1`, for which the inhibition in assay [1] was 9.88%; in assay [2], 19.3%.
In the case of `CC(C)[C@@H]1CC[C@@H](C)C[C@H]1OC(=O)C[n+]1cc(-c2ccc(Cl)cc2)n2c1CCCCC2`, the results for the inhibition in assay [1] and in assay [2] were 10.3% and 20.6%, respectively.
For `CC(Oc1ccc(Cl)cc1)C(=O)NCCN1C(=O)S/C(=C\c2cccnc2)C1=O` (centres undefined), in that order: 4.29% and -2.64%.
For `CCN(CC)S(=O)(=O)c1cc(NC(=O)C(C)OC(=O)c2[nH]c(C)c(C(C)=O)c2C)ccc1C` (centres undefined), in that order: 16% and 8.36%.
Turning to `COC(=O)c1cc(S(=O)(=O)NCCc2ccc(Cl)cc2)c[nH]1`, the inhibition in assay [1] was 29.2%; in assay [2], 18.4%.
As for `COc1ccc(-n2c(-c3ccc(Br)cc3)c[n+]3c2SC(C)C3)cc1` (centres undefined), the inhibition in assay [1] is 12.5%; in assay [2], 23.3%.
With `[O-]C(=C(C(=S)Nc1cccc2ccccc12)[n+]1ccccc1)c1ccc2c(c1)OCCO2`, the values for the inhibition in assay [1] and in assay [2] were 3.21% and -0.81%, respectively.
For `FC(F)(F)c1cccc(-c2nc3nc(Cl)c(Cl)nc3[nH]2)c1`, in that order: -12% and 31.5% (active).
`CCC(O)CC(C(=O)NNc1ccccc1)C(=O)NNc1ccccc1` (centres undefined): the figures for the inhibition in assay [1] and in assay [2] were -2.21% and 11.1%, respectively.
On the same counts, the results for `C=CCN1CN(S(=O)(=O)c2cccs2)c2nc3ccccc3nc21` are -9.88% and 7.9%.
On to `c1ccc(CN2CCN(c3ncnc4c3[nH]c3ccccc34)CC2)cc1`, for which the inhibition in assay [1] was 8.1%; in assay [2] it was 29.9% (active).
For `Cc1cc(C)nc(/N=C(\N)Nc2ccccc2-c2ccccc2)n1`, in that order: -12% and 13.4%.
On the same counts, the results for `Cc1cc(C(C)(C)C)cc(C)c1Cn1c2[n+](c3ccc(C(F)(F)F)cc31)CCCCC2` are 11% and 21.3%.
On the same counts, the results for `COc1ccc(NC(=O)C2CCN(S(=O)(=O)c3ccc4c(c3)CC(C)N4C(C)=O)CC2)cc1OC` (centres undefined) are 9.24% and 5.82%.
Regarding `COc1ccccc1NC(=O)Nc1nnc(Cc2ccc(F)cc2)s1`, the inhibition in assay [1] was 3.85%; in assay [2], 9.25%.
As to `Cc1ccc(F)cc1NC(=O)C1CCN(c2cnccn2)CC1`, the inhibition is -9.49% in assay [1] and -3.26% in assay [2].
`CCc1nc(Nc2ccc3nccnc3c2)c2oc3ccccc3c2n1`: the inhibition in assay [1] is 5.99%; in assay [2], 13.6%.
On the same counts, the results for `COc1cc(C(=O)NC2CCCc3c2cnn3-c2ccccc2F)cc(OC)c1OC` (centres undefined) are 2.41% and 21%.
On to `Clc1ccc(-c2noc(CSc3nnc(-c4ccncc4)n3-c3ccccc3)n2)cc1`, for which the inhibition in assay [1] is 8.46%; in assay [2], 8.1%.
On the same counts, the results for `COc1ccccc1OCC(=O)N/N=C/c1c(O)ccc2ccccc12` are 12.8% and 22.8%.
With `COc1ccc2c(c1)N(C)/C(=C/c1cccc[n+]1C)S2`, the values for the inhibition in assay [1] and in assay [2] were -6.44% and 37.5% (active), respectively.
For `Cc1c(Cl)cccc1NC(=O)CCC(=O)N/N=C/c1ccc[nH]1`, in that order: 13.6% and 14.5%.
For `O=C(CCN1CCOCC1)N/N=C/c1cc(Br)cc(Br)c1O`, in that order: 13.6% and 7.46%.
As to `COc1cccc(C(=O)/C=C/c2ccc(OCC#N)c(OC)c2)c1`, the inhibition was 22.2% in assay [1] and 23.2% in assay [2].
`CCOC(=O)c1c(-c2ccccc2)oc2ccc(O)c(CN3CCOCC3)c12`: the inhibition in assay [1] is -5.57%; in assay [2] it was 4.57%.
With `C/C(N)=C(/C#N)C(=O)COC(=O)c1ccc(C#N)cc1`, the inhibition in assay [1] was -7.91%; in assay [2] it was -0.63%.
As to `c1csc(Cc2nn3c(-c4ccncc4)nnc3s2)c1`, the inhibition in assay [1] was 29.8%; in assay [2] it was 20.8%.
With `COc1cc(/C=C(/C(=O)c2cccs2)c2nc3ccccc3[nH]2)cc(OC)c1O`, the inhibition in assay [1] is 31.4%; in assay [2] it was 12.1%.
In the case of `CN1CCN(Cc2cc(COCc3ccccc3)c3cccnc3c2O)CC1`, the inhibition in assay [1] was 20.5%; in assay [2] it was 31% (active).
On the same counts, the results for `CCCCN(CCCC)C(=O)CSc1nnc(-c2cc(OC)c(OC)c(OC)c2)o1` are -1.92% and 4.79%.
For the molecule `Cc1ccc(Cl)cc1N1CCN(C(c2ccc(C#N)cc2)c2nnnn2C2CCCC2)CC1` (centres undefined), the inhibition was 1.29% in assay [1] and 22.5% in assay [2].
On the same counts, the results for `COc1ccc(C(=O)Cn2nc(CNc3ccc(Br)cc3)[n+]3c2CCCCC3)cc1` are -7.02% and 3.2%.
In the case of `CCCOc1cccc(C(=O)Nc2cc(NC(=O)c3ccco3)ccc2OC)c1`, the inhibition was 10.8% in assay [1] and 2.92% in assay [2].
On the same counts, the results for `C/C(=N\NC(=O)C1COc2ccccc2O1)c1ccccn1` (centres undefined) are -12.8% and 19.6%.
For `Cn1nnnc1Sc1ncnc2scc(-c3ccccc3)c12`, in that order: -4.36% and 2.99%.
Consider `Cc1cccc(Nc2ncnc(N)c2[N+](=O)[O-])n1`, for which the inhibition in assay [1] was 24.9%; in assay [2] it was 4.32%.
On the same counts, the results for `O=C(CCl)Nc1cccc(-c2cnc3ccccc3n2)c1` are 33.5% and 13.8%.
Consider `O=C(NN=Cc1cccc(O)c1O)c1ccccc1`, for which the inhibition was 23.7% in assay [1] and 21.5% in assay [2].
For `Cc1ccc(S(=O)(=O)Nc2ccc3c(c2)OCCO3)cc1C`, in that order: 24.1% and -2.28%.
On the same counts, the results for `COC(=O)N/N=C/c1cn(Cc2ccc(Cl)cc2Cl)c2ccccc12` are 18.6% and 0.26%.
Regarding `O=C(Nc1ccc(OC(F)(F)F)cc1)Nc1cccc([N+](=O)[O-])c1`, the inhibition in assay [1] was -15.5%; in assay [2] it was 1.65%.
On the same counts, the results for `Cc1ccc(S(=O)(=O)N(C)c2ccc(OCC(=O)OCc3c(C)noc3C)cc2)cc1` are -4.68% and -6.86%.

Source of the values: PubChem BioAssay.
